The list is not random: actives were taken first. Their share in the collection is about 8%.
SW480 rereplic: A quantitative high throughput screen for small molecules that induce DNA re-replication in SW480 colon adenocarcinoma cells; SW480 DNA re-replication, Hoechst DNA content imaging, 48 h; Potency, µM (titrated, usually from 46.1 µM), inactives show at the highest dose re-replication activation, most hits filed as activators; 1.8% of 340,000 active; AID 624297, 2012; note: % of control where 0% means no effect; nearly all actives have a fitted effect of over 55% in size
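Hoechst fluorescence of nuclei (405 nm excitation, 500-530 nm emission) measured by plate-scanning imager after 48 hr compound exposure at 37 C; re-replication scored as increased number of nuclei with elevated intensity.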
HT1080 IDH1KD tx: qHTS for induction of synthetic lethality in tumor cells producing 2HG: qHTS for the HT-1080-IDH1KD cell line. HT-1080 IDH1 knockdown viability, ATP luminescence, 48 h. Potency, µM (top dose mostly 46.1 µM), for inactives: at the highest dose activity, negative = toxicity, hits mostly cytotoxic. 2% of 360,000 active;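 note: 0% = DMSO wells and -100% = cell-free medium wells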
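Cytotoxicity counter-line: IDH1KD HT-1080, 48 h, CellTiter-Glo. Curves classed by r2, magnitude and activity.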
MCF10A rereplic: A quantitative high throughput screen for small molecules that induce DNA re-replication in MCF 10a normal breast cells; MCF 10A DNA re-replication, Hoechst nuclear intensity, 48 h; AID 624296, 2012; 2.9% of 350,000 active; Potency, µM (series often up to 46.1 µM), for inactives: at the top dose activity, positive = re-replication, most hits filed as activators; note: % of control where 0% means no effect; nearly all actives have a fitted effect of over 50% in size
HT1080-NT tox: qHTS for induction of synthetic lethality in tumor cells producing 2HG: qHTS for the HT-1080-NT fibrosarcoma cell line. HT-1080-NT fibrosarcoma viability, CellTiter-Glo ATP luminescence, 48 h. Potency, µM (top dose mostly 46.1 µM), for inactives: top-dose activity, negative = less viability, actives largely listed as cytotoxic. 1.6% of 360,000 active. AID 686970, 2013;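 note: NT is the 2HG producing partner of a matched IDH1 knockdown line; 0% = DMSO-treated cells and -100% = media-only wells without cells; nearly all actives have a fitted effect of over 55% in size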
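A 48-hour cytotoxicity screen used HT-1080-NT cells plated 2 hours before compound delivery. ATP-based CellTiter-Glo luminescence measured viability, normalized to DMSO and no-cell controls.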
KB-3-1 tox: qHTS assay for MDR1-selective chemotherapeutics: Primary screen using the parental adenocarcinoma cell KB-3-1 | KB-3-1 viability, CellTiter-Glo ATP luminescence, 72 h | 1.4% of 400,000 active | Potency, µM (doses to about 46.1 µM), usual class: cytotoxic; note: % is set by controls: 0 for no effect and ±100 for the full control effect; nearly all actives have a fitted effect of over 60% in size
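Cells are dispensed, compounds pinned in, plates held at 37 °C for 72 h, then CellTiter-Glo is added and luminescence read after 10 minutes. Cell line: parental KB-3-1 in phenol-red-free DMEM, 10% FBS.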
KB-V1 cytotox: qHTS assay for MDR1-selective chemotherapeutics: Primary screen using the drug-selected MDR subline cells KB-V1. KB-V1 MDR cells viability, CellTiter-Glo, 72 h. 3.4% of 400,000 active. Potency, µM (titrated, usually from 46.1 µM), actives largely listed as cytotoxic; note: % is set by controls: 0 for no effect and ±100 for the full control effect; nearly all actives have a fitted effect of over 60% in size
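Cells of the MDR subline KB-V1 are plated, dosed with compound at multiple concentrations, and incubated 72 h at 37 degrees C; CellTiter-Glo is then added and luminescence read after 10 min.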
Numbers without * were called inactive; i = inactive; u = inconclusive; x = no result shown; ! = a repeat was not active; [ ] = dose if it differs, or a comment. Calls come from the whole dose curve; as a rule, active = well fitted curve in the direction sought with a large enough effect; inconclusive = small, poorly fitted or top-dose-only effect, or another doubt; inactive = no such curve, though single readings can be large; an effect the other way counts as inactive or inconclusive. Potency is the fitted concentration of half-maximal effect.

SMILES	SW480 rereplic	HT1080 IDH1KD tx	MCF10A rereplic	HT1080-NT tox	KB-3-1 tox	KB-V1 cytotox
COc1ccc(C(C)=O)cc1CC1(C)C(=O)Nc2ccc(-c3ccccc3OC)cc21 (centres undefined)	x	-21%	x	-2%	i	i
COc1cc(Cl)c(NS(=O)(=O)c2ccc(-c3coc(C)n3)cc2)c(OC)c1	x	x	x	x	u	i
COc1ccc(/C=N\NC(=O)c2sccc2C)cc1Cn1nc(C)cc1C	2%	-6%	27%	0%	u	6.5µM*
O=C1c2cccc3cccc(c23)C(=O)N1Cc1cccnc1	-15%	4%	0%	2%	i	i
O=C(Nc1ccc2ccccc2c1)c1ccccc1O	23%	23µM*	u	15µM*	u	u
CCN(CC)S(=O)(=O)c1ccc(N2CCOCC2)c(NC(=O)c2cccc3c(=O)c(C)c(-c4ccccc4)oc23)c1	0%	2%	3.7µM*	-19%	i	21µM*
Cc1cccc(-n2c3nc(=O)[nH]c(=O)c-3cc3c(Cl)cccc32)c1C	x	x	x	x	i	i
CC(=O)Nc1ccc(S(=O)(=O)Nc2c(C)nn(-c3ccccc3)c2C)cc1	-3%	6%[9.24 µM]	-6%	-25%	i	i
CCOCCCn1c(SCC(=O)Nc2ccccc2OC)nc2c(oc3ccccc32)c1=O	x	x	x	x	i	i
O=C1C=C(Nc2ccc(Cl)cc2)CC(c2ccccc2)C1 (centres undefined)	u	9.2µM*	16µM*	12µM*	u	u
COc1ccccc1-c1sc2cc3c(cc2c1C#CCO)OCO3	-1%	5%	21µM*	u	i	i
Cc1ccc(CNC(=O)c2c(-c3cccc(Br)c3)noc2C)o1	x	x	x	x	i	i
Cc1ccc(N2CC(C(=O)Nc3ccccc3C(=O)NC3CCCCC3)CC2=O)cc1 (centres undefined)	0%	0%	10%	6%	i	3.7µM*
N#CCSc1nc2ccccc2c2nc3ccccc3n12	-1%	2%	9.2µM*	-3%	i	u
O=C(c1ccccc1)c1cc2cc(Cl)ccc2[nH]1	-3%	-11%	4%	-19%	i	i
CCN1CCN(c2cc(C)c3cc(NC(=O)c4ccc(OC)c(OC)c4)ccc3n2)CC1	u	u	4%	-25%	3.7µM*!	4.1µM*!
CN(C)CCNC(=O)CN1C(=O)CCn2nc(-c3cn(C)c4ccccc34)cc21	x	x	x	x	i	i
CCC(=O)Nc1ccccc1-c1nc2ccccc2n(C(C)C(=O)Nc2cccc(Cl)c2C)c1=O (centres undefined)	x	x	x	x	u	i
Cc1nc2ccccn2c1-c1csc(Nc2cccc(O)c2)n1	u	1.5µM*	u	1.6µM*	u	10µM*
CSc1cccc(CN2CCCC(CO)(Cc3cccc(Cl)c3)C2)c1 (centres undefined)	-10%	6%	-1%	14%	i	i
CN(CC(=O)NCc1ccccc1)CC(=O)Nc1ccc(Cl)c(C(F)(F)F)c1	u	-5%	u	-13%	i	u
Cc1cc(C)cc(N(CCC(=O)Nc2nnc(C3CC3)s2)S(=O)(=O)c2ccc(Cl)cc2)c1	23µM*	u	u	-20%	u	8.2µM*
O=C(/C=C/c1ccco1)Nc1ccc2c(c1)OCO2	u	21µM*	u	13µM*	u	u
COc1ccc(C(CCNCc2ccc(N(C)C)cc2)c2ccccc2OC)cc1 (centres undefined)	5%	29µM*	u	u	i	u
O=C(NC1CCCCC1)C1CCCN(c2nnnn2-c2ccccc2)C1 (centres undefined)	-3%	-7%	4%	21%	i	16µM*
SMILES	SW480 rereplic	HT1080 IDH1KD tx	MCF10A rereplic	HT1080-NT tox	KB-3-1 tox	KB-V1 cytotox
CN1/C(=C/c2cc[n+](C)c3ccccc23)C=Cc2ccccc21	3%	5.8µM*	22%	7.3µM*	6.5µM*	i
COC(=O)c1sccc1NC(=S)N1CCN(c2cccc(C)c2C)CC1	u	-8%	4.1µM*	-20%	u	u
CCc1ccc2oc(C(=O)NCc3ccccc3)cc(=O)c2c1	x	x	x	x	i	i
c1csc(Cn2c(-c3cccs3)nc3ccccc32)c1	11%	-11%	26%	1%	u	21µM*
Cc1ccc(S(=O)(=O)NC(N)=NCCc2ccc(Cl)cc2)cc1	-8%	-7%	-9%	-9%	i	16µM*
O=C(COc1ccc2ccccc2c1Br)NC(=S)Nc1cccc(CO)c1	2.9µM*	u	u	u	i	i
CCOc1ccc(S(=O)(=O)/N=C(/Nc2ccc(C)c(S(=O)(=O)N3CCOCC3)c2)c2ccccc2)cc1	1%	0%	5%	-3%	i	9.2µM*
COc1ccc(CNCC(O)(c2ccccc2)c2ccc(F)cc2)cc1 (centres undefined)	u	u	15%	-27%	i	i
CC(C)Cc1nnc(NC(=O)CCC(=O)N2CCN(Cc3ccc(F)cc3)CC2)s1	20%	0%	0%	13%	i	i
O=C(NCCc1c[nH]c2ccccc12)C(=O)NCC1OCCCN1S(=O)(=O)c1ccc(F)cc1 (centres undefined)	u	-8%	15%	-13%	i	u

Screening data from PubChem.
